The text below walks through data of ChEMBL document CHEMBL2218924, “A broad activity screen in support of a chemogenomic map for kinase signalling research and drug discovery” (Biochem J, 2013).

The target of assay [1] is T1, Muscle, skeletal receptor tyrosine-protein kinase (Homo sapiens) (UniProt O15146).
T1 sequence (whole entry): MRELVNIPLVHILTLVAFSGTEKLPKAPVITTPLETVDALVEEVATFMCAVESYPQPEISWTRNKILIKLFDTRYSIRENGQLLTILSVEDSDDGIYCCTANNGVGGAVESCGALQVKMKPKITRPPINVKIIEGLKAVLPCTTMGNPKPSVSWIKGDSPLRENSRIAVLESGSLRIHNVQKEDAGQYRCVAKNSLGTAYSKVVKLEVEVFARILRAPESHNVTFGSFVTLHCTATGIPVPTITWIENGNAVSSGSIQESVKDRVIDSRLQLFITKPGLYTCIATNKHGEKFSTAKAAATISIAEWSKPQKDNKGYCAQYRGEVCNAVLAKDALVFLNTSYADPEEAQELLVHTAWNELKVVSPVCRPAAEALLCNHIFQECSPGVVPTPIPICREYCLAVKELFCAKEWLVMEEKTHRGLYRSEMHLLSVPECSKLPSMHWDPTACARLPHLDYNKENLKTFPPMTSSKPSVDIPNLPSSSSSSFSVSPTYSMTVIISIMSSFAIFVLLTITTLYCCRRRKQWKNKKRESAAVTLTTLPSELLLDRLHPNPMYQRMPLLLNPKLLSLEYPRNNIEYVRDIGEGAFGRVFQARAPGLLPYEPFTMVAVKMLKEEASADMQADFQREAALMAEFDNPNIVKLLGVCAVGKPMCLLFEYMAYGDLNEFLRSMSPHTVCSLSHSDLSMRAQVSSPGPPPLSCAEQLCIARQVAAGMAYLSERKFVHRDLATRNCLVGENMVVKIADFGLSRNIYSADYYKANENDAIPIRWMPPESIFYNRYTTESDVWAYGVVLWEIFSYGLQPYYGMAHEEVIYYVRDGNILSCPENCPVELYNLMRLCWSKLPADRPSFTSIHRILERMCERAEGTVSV
The settings on record: at 1 µM.

Assay [2] deals with T1, Muscle, skeletal receptor tyrosine-protein kinase (Homo sapiens). Conditions: at 10 µM.
Assay [3] concerns the target T2, Serine/threonine-protein kinase Nek11 (Homo sapiens) (UniProt Q8NG66).
T2 sequence (whole entry): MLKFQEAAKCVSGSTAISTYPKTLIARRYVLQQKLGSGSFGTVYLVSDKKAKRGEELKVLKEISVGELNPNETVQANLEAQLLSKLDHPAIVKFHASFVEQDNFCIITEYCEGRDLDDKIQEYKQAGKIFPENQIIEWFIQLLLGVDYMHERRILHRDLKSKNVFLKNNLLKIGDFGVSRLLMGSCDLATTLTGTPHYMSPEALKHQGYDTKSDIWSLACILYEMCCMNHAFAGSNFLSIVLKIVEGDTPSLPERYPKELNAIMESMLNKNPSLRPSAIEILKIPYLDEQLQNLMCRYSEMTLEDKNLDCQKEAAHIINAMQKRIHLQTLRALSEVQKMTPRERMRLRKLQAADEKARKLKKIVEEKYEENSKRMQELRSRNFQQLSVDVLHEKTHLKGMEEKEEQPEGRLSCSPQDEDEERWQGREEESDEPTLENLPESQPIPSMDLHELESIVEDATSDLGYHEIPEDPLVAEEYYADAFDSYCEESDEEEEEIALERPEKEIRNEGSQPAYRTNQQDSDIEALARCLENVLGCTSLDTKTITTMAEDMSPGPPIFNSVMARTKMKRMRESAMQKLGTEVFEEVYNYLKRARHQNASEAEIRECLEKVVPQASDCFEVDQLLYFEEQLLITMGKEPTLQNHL
Conditions: at 1 µM.

The target in assay [4] is T2, Serine/threonine-protein kinase Nek11 (Homo sapiens). The settings on record: at 10 µM.
Assay [5] addresses T3, Serine/threonine-protein kinase Nek2 (Homo sapiens) (UniProt P51955).
T3 sequence (whole entry): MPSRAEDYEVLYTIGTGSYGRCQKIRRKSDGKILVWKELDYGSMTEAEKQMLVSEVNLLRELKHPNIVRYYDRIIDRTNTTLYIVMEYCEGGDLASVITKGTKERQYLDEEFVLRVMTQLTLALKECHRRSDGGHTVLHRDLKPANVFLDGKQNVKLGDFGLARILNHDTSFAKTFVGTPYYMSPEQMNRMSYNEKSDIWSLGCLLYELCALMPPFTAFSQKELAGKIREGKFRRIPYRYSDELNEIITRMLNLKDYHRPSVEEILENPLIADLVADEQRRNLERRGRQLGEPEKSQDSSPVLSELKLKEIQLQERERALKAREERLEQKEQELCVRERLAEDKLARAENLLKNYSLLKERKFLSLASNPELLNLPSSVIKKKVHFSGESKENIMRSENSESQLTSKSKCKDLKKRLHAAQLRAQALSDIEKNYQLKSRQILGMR
Conditions: at 1 µM.

Assay [6] deals with T3, Serine/threonine-protein kinase Nek2 (Homo sapiens). Conditions: at 10 µM.
Assay [7] deals with T4, Serine/threonine-protein kinase Nek3 (Homo sapiens) (UniProt P51956).
T4 sequence (whole entry): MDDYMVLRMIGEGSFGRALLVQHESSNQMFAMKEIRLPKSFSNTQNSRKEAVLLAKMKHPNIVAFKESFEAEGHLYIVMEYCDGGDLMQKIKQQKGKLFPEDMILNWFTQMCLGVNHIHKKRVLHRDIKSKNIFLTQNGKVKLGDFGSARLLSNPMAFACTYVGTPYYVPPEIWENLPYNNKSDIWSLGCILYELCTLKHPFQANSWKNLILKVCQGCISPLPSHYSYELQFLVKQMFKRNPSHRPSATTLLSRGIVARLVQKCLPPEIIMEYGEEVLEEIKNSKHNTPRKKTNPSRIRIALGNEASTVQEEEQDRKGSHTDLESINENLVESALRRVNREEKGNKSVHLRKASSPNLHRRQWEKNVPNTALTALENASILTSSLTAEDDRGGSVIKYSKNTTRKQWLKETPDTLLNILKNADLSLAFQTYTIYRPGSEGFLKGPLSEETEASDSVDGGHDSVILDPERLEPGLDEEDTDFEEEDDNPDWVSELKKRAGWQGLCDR
Conditions: at 1 µM.

Assay [8] addresses T4, Serine/threonine-protein kinase Nek3 (Homo sapiens). Conditions: at 10 µM.
Assay [9] has as its target Serine/threonine-protein kinase tousled-like 2 (Homo sapiens) (UniProt Q86UE8). Conditions: at 1 µM.
The target in assay [10] is T5, Testis-specific serine/threonine-protein kinase 1 (Homo sapiens) (UniProt Q9BXA7).
T5 sequence (whole entry): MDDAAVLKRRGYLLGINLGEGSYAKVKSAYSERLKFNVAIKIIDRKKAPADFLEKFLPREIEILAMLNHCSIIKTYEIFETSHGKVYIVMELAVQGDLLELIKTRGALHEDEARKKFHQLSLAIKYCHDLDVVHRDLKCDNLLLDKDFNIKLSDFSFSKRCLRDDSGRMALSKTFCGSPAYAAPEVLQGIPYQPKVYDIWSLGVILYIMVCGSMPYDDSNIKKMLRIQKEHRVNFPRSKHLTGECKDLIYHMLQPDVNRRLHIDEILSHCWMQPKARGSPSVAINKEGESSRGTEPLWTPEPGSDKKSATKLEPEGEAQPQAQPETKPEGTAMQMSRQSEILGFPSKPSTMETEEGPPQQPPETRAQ
The settings on record: at 1 µM.

The target in assay [11] is T5, Testis-specific serine/threonine-protein kinase 1 (Homo sapiens). Conditions: at 10 µM.
The target in assay [12] is T6, Testis-specific serine/threonine-protein kinase 2 (Homo sapiens) (UniProt Q96PF2).
T6 sequence (whole entry): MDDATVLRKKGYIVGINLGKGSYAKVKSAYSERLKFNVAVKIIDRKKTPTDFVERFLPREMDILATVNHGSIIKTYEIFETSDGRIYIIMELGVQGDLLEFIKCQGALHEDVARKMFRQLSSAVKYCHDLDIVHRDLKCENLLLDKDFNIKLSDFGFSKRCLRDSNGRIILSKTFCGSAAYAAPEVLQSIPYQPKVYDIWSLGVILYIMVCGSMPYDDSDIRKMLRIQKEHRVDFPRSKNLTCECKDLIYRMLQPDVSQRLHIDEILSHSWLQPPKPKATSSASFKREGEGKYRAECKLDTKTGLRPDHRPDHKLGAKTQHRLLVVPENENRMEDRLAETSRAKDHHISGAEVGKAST
Conditions: at 10 µM.

The target of assay [13] is T7, Tyrosine-protein kinase Tec (Homo sapiens) (UniProt P42680).
T7 sequence (whole entry): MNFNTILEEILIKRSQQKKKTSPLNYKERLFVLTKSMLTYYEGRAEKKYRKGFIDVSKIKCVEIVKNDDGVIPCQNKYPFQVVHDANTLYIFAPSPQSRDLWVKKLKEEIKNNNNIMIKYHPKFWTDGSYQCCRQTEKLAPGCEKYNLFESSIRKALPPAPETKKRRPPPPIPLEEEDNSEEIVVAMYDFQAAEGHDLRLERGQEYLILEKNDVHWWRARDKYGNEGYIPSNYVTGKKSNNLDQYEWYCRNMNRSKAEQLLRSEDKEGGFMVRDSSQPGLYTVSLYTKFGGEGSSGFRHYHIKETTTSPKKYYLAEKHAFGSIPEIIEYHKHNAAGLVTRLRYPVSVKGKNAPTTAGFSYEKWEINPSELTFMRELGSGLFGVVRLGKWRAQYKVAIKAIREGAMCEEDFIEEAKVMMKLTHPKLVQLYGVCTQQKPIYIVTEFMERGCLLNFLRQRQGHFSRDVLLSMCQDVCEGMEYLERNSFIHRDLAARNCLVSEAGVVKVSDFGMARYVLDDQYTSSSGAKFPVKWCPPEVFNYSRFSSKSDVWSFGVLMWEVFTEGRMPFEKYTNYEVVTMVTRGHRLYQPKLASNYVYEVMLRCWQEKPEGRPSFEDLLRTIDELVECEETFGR
Conditions: at 1 µM.

Assay [14] concerns the target T7, Tyrosine-protein kinase Tec (Homo sapiens). The settings on record: at 10 µM.
For assay [15], the target named is Angiopoietin-1 receptor (Homo sapiens) (UniProt Q02763). The settings on record: at 1 µM.
Assay [16] has the same target. The settings on record: at 10 µM.
Assay [17] addresses High affinity nerve growth factor receptor (Homo sapiens) (UniProt P04629). Conditions: at 1 µM.
The target is the same in assay [18]. The settings on record: at 10 µM.
Assay [19] addresses Serine/threonine-protein kinase tousled-like 2 (Homo sapiens) (UniProt Q86UE8). The settings on record: at 10 µM.
In assay [20] the target is BDNF/NT-3 growth factors receptor (Homo sapiens) (UniProt Q16620). Conditions: at 1 µM.
BDNF/NT-3 growth factors receptor (Homo sapiens), sequence (Q16620 32-822 limits assumed): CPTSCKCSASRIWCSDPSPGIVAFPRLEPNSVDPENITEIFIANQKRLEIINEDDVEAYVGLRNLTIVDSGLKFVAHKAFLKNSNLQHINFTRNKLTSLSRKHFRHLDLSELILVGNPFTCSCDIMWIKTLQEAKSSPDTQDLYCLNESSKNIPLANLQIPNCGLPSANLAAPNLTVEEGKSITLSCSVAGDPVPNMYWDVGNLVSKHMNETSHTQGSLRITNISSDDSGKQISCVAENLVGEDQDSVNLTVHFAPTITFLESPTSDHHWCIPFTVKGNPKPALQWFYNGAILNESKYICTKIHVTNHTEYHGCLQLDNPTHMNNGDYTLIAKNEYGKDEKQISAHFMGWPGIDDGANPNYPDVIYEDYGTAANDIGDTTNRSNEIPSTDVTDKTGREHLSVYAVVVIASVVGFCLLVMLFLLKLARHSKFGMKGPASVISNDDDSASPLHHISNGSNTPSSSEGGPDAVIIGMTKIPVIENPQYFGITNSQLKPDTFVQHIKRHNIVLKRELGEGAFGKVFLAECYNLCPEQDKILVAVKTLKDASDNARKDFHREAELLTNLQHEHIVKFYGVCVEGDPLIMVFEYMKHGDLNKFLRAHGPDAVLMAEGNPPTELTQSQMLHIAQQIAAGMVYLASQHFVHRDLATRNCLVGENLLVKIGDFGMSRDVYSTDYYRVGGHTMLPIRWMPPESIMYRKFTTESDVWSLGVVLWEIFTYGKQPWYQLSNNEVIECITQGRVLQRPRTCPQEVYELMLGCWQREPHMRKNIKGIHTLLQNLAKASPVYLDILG

Angiopoietin-1 receptor (Homo sapiens), sequence (Q02763 whole entry): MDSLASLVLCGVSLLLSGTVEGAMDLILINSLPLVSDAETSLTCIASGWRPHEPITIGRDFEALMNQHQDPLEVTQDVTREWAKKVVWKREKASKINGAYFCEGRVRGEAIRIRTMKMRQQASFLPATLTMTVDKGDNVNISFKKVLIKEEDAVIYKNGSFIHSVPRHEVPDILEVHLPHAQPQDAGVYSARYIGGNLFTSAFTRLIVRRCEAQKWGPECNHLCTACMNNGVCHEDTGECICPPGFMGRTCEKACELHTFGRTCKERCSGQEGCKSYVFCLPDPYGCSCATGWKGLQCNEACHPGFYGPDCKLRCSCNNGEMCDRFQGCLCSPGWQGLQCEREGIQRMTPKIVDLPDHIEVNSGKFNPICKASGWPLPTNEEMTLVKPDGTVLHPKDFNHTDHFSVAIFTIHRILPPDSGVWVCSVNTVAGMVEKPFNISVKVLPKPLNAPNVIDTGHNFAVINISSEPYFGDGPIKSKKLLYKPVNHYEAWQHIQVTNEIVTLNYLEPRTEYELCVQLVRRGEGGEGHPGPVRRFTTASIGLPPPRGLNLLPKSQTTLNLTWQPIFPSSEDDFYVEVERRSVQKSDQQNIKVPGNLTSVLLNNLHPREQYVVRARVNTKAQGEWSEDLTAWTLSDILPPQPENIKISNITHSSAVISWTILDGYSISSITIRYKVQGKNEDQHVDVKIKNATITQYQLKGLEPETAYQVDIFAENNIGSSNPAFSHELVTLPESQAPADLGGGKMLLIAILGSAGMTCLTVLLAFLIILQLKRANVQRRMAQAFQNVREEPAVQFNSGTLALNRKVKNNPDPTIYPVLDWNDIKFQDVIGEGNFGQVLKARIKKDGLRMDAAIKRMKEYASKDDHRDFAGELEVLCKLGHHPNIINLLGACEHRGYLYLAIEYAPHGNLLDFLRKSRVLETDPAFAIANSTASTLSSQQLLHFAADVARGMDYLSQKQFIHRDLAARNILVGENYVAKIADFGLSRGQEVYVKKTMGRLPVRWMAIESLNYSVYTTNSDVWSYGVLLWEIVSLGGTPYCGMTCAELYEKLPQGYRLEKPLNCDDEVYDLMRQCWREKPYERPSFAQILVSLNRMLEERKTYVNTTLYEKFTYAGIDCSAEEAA
Serine/threonine-protein kinase tousled-like 2 (Homo sapiens), sequence (Q86UE8 whole entry, looked up): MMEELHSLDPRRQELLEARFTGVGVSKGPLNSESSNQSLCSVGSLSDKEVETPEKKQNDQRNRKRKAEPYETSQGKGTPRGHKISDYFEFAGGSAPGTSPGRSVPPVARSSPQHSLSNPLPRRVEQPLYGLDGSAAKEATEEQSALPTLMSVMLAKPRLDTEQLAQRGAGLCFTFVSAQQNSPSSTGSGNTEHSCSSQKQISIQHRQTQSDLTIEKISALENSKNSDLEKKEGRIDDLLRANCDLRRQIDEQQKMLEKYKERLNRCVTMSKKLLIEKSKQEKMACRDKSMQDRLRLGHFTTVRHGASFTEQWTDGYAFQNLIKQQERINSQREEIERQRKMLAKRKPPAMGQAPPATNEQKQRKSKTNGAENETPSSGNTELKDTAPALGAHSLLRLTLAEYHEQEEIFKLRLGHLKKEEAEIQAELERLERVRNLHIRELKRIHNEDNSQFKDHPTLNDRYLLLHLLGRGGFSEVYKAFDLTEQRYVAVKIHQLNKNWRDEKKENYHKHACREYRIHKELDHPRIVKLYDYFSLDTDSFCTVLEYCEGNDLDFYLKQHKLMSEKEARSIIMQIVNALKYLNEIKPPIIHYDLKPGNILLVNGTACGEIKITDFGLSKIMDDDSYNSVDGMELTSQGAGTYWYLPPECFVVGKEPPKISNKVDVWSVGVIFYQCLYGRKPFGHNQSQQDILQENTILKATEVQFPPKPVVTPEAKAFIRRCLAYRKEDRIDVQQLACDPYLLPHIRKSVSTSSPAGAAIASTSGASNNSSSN
High affinity nerve growth factor receptor (Homo sapiens), sequence (P04629 33-796 limits assumed): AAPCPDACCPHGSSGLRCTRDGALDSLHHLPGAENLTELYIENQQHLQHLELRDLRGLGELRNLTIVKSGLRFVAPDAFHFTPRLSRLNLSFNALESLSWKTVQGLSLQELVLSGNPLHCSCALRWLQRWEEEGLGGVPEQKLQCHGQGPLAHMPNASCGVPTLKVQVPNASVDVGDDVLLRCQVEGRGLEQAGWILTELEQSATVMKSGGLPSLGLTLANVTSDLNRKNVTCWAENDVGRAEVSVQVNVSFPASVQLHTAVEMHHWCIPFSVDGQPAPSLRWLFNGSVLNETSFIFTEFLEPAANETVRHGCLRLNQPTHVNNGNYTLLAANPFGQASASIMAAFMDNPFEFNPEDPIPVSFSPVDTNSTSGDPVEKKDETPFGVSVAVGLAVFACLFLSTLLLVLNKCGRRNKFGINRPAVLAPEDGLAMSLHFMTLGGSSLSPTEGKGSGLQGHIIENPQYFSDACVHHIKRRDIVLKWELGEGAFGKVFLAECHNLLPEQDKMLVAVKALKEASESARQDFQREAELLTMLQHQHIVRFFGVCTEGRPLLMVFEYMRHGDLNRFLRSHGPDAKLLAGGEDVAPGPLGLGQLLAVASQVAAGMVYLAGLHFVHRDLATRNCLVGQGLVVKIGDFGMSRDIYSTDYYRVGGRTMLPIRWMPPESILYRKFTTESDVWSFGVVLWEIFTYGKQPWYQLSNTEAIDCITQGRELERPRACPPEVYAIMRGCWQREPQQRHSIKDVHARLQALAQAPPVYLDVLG

As for `Cn1nc2c3c(cccc31)C(=O)c1ccccc1-2`, the residual activity in assay [1] was found to be 75%; in assay [2], 81%; in assay [3], 48%; in assay [4], 55%; in assay [5], 95%; in [6] it was 84%. Also, the residual activity in assay [7] was 74%; in assay [8] it was 91%; in [9], 95%; in assay [10], 100%; in [11] it was 79%; in [12] it was 76%. The residual activity in [13] came out at 90%; in assay [14], 69%; in assay [15] it was 104%; in assay [16] it was 79%; in [17], 46%; in assay [18], 9%.
In the case of `N#Cc1cnc2cnc(NCc3cccnc3)cc2c1Nc1ccc(F)c(Cl)c1`, the residual activity in assay [1] was found to be 93%; in [2], 60%; in assay [3] it was 88%; in assay [4], 79%; in assay [7], 37%; in assay [8], 46%. The residual activity in assay [9] is 73%; in [19], 47%; in [10] it was 0%; in [11], -1%; in assay [12], 14%; in [13] it was 90%. Besides, the residual activity in assay [14] is 65%; in assay [17], 101%; in [18] it was 88%; in assay [20], 3%.
For the compound `COc1ccc(OC)c2c(=S)c3ccccc3[nH]c12`, the residual activity is 89% in [1]; 85% in assay [2]; 70% in assay [3]; 54% in assay [4]; 98% in assay [5]; 95% in [6]. The residual activity in assay [7] came to 74%; in assay [8], 91%; in assay [9], 84%; in [19] it was 87%; in assay [10] it was 90%; in [11] it was 94%. In addition, the residual activity is 90% in [12]; 92% in [13]; 84% in assay [14]; 94% in assay [15]; 94% in assay [16]; 78% in assay [17]. Moreover, the figures for the residual activity in [18] and in [20] were 57% and 88%, respectively.
With `O=C1Nc2ccccc2/C1=C1/Nc2ccccc2/C1=N\OCCC(O)CO` (stereo not drawn), the residual activity in [1] was 20%; in assay [2], 3%; in assay [3], 41%; in [4], 35%; in [7], 71%; in [9] it was 38%. In addition, the residual activity in [19] was 6%; in assay [10] it was 75%; in assay [11], 69%; in assay [13], 47%; in assay [14] it was 8%; in assay [17], -1%. Further, the residual activity is 0% in assay [18] and -2% in assay [20].
For `Oc1ccc(Nc2nc(-c3ccc(Cl)cc3)cs2)cc1`, the residual activity in assay [1] was determined as 112%; in assay [2] it was 91%; in [3] it was 72%; in [4] it was 40%; in assay [5], 116%; in [6] it was 97%. The residual activity in assay [7] stood at 106%; in [8] it was 111%; in assay [9], 104%; in [19] it was 103%; in [10], 110%; in assay [11], 87%. For the same compound, the residual activity in [12] was determined as 105%; in assay [13], 100%; in assay [14], 78%; in assay [15], 113%; in assay [16], 131%; in assay [17], 108%. Also, the residual activity stood at 64% in assay [18] and 74% in assay [20].
`O=C1Nc2cc(Br)ccc2/C1=C1/Nc2ccccc2/C1=N\O`: the residual activity in assay [1] is 80%; in [2], 84%; in [3], 69%; in [4], 45%; in [5] it was 89%; in [6] it was 86%. Further, the residual activity in assay [7] was found to be 65%; in assay [8], 70%; in [9], 81%; in assay [19], 48%; in [10], 86%; in assay [11], 90%. The residual activity was found to be 62% in assay [12]; 15% in assay [13]; 13% in assay [14]; 67% in assay [15]; 79% in assay [16]; 0% in assay [17]. In addition, the residual activity in assay [18] is 0%; in [20] it was -1%.

The term residual activity denotes the signal under treatment as a percentage of the control signal.
